This is an account of results in PubChem BioAssay (NCI).

This is part of a sample that, as a whole, favours compounds with a hit. Of some 83,000 tested, about 20% had one in any assay.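 48-hour exposure, single concentration, 96-well plates; percent growth endpoint where 0 means no net growth. Active: below 10.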 Values without a mark were called inactive. Activity calls are given as the source filed them.

What all share (assay): NCI-60 one-dose screen, 48 h (100 = growth as untreated, 0 = no growth, -100 = all killed)
Details in all cases: 10 µM unless noted

Assay [1] deals with HCT-15 colon.
In assay [2] the test system is HT29 colon.
For assay [3], the system named is SNB-75 CNS.
Assay [4] deals with SNB-19 CNS.
In assay [5] the test system is U251 CNS.
Assay [6] has as its system SK-MEL-5 melanoma.
In assay [7] the test system is UACC-62 melanoma.
Assay [8] relates to LOX IMVI melanoma.
The subject of assay [9] is SK-MEL-28 melanoma.
Assay [10] concerns SK-MEL-2 melanoma.
Assay [11] concerns EKVX NSCLC.
Assay [12] has as its system SN12C renal.
The test system of assay [13] is UO-31 renal.
The test system of assay [14] is TK-10 renal.
Assay [15] relates to ACHN renal.
The subject of assay [16] is CAKI-1 renal.
Assay [17] concerns A498 renal.
The subject of assay [18] is CCRF-CEM leukemia.
Assay [19] relates to MOLT-4 leukemia.

On to `NS(=O)(=O)c1cccc(Nc2nc(SCC(=O)c3ccc(Cl)cc3)nc3c2CCC3)c1`, for which the growth was 96.7% in assay [1]; 109% in [2]; 87% in [3]; 62.5% in [4]; 63.9% in assay [5]; 94.9% in [6]. The growth in [7] is 97.1%; in assay [8] it was 86.2%; in assay [9] it was 104%; in assay [10], 98%; in [11], 97.7%; in assay [12], 98%. For the same molecule, the growth in assay [13] was 90.9%; in assay [14] it was 119%; in assay [15], 92.4%; in [16], 86.7%; in assay [17] it was 79.4%; in [18] it was 98.3%. Also, in [19], the growth is 105%.
Turning to `NS(=O)(=O)c1ccc(Nc2nc(Nc3ccccc3)nc(N3N=C(c4ccc(Cl)cc4)CC3c3ccc(Cl)cc3)n2)cc1` (centres undefined), the growth in [1] is 36.6%; in assay [2], 9.63% (active); in [3], 68%; in assay [4] it was 61.1%; in assay [5], 61.3%; in assay [6], 51.9%. Moreover, the growth in [7] was 97.6%; in [8], 12.6%; in [9] it was 47.1%; in assay [10], 65.6%; in [11] it was 56.9%; in assay [12], 40.2%. Further, the growth in [13] was 48.9%; in assay [14] it was 89.3%; in assay [15] it was 32.6%; in [16], 42.7%; in [17], 55.8%; in [18], 14.2%. Also, in [19], the growth is 17.3%.
With `CCn1c2ccc(/C=N/N(C)S(=O)(=O)CCN(C)C)cc2c2cc(/C=N/N(C)S(=O)(=O)CCN(C)C)ccc21`, the growth in assay [1] is 26.2%; in assay [2], 44.8%; in assay [3], 87.1%; in [4] it was 85.8%; in [5] it was 64.8%; in assay [6], 62.4%. In addition, the growth in [7] is 81.7%; in assay [8], -15.3% (active); in assay [9], 87.9%; in [10], 107%; in assay [11], 94.7%; in assay [12], 33.3%. For the same molecule, the growth is 47.5% in [13]; 142% in assay [14]; 70.2% in assay [15]; 48.1% in assay [16]; 85.3% in [17]; 19.4% in [18]. The growth in assay [19] was 15.1%.
With `O=C(COc1ccc(/C=C2\C(=O)Nc3cc(Cl)ccc32)cc1)Nc1ccc(Cl)cc1`, the growth was 42.5% in [1]; 74.6% in assay [2]; 78.9% in assay [3]; 82.1% in assay [4]; 85.2% in [5]; 72.8% in assay [6]. Further, the growth was 24.6% in assay [7]; 44.8% in [8]; 78.7% in assay [9]; 95.6% in [10]; 78.2% in assay [11]; 78.9% in assay [12]. The growth was 46.5% in assay [13]; 127% in [14]; 57.8% in assay [15]; 55.4% in [16]; 102% in [17]; 48.9% in assay [18]. In assay [19], the growth is 50.1%.
For the molecule `O=C1Nc2ccccc2/C1=N\c1nnc(-c2ccccc2)o1`, the growth in [1] was 87.2%; in assay [2] it was 99.2%; in [3] it was 59.9%; in [4], 91.5%; in assay [5], 97.8%; in assay [6] it was 94.3%. In addition, the growth in [7] is 79.7%; in [8] it was 102%; in assay [9], 106%; in [10], 96.4%; in assay [11], 67.9%; in assay [12], 104%. In addition, the growth in assay [13] is 75.5%; in assay [14], 224%; in [15], 88.2%; in assay [16], 88.2%; in assay [17], 90.7%; in assay [18] it was 96.2%. Besides, in assay [19], the growth is 96.7%.
On to `N#C/C(=C\c1ccc(-c2ccc(Cl)c(Cl)c2)o1)C(=O)Nc1ncc(Cc2ccc(Cl)cc2)s1`, for which the growth was 13.5% in assay [1]; 27.9% in assay [2]; 7.13% (active) in [3]; 37.8% in assay [4]; 3.74% (active) in assay [5]; 80.4% in assay [6]. Also, the growth in assay [7] was 48.6%; in assay [8] it was -79.8% (active); in [9], 18.2%; in assay [10], 87.9%; in [11], 32.2%; in assay [12] it was 12%. In addition, the growth in assay [13] is 24.9%; in assay [14], 68.5%; in assay [15], 59.1%; in [16] it was 57.4%; in assay [17], 40.9%; in [18] it was 31.9%. In assay [19], the growth was 58.6%.
As to `Cc1ccc(S(=O)(=O)c2nc(-c3ccc(F)cc3)oc2S(C)(=O)=O)cc1`, the growth in [1] is 13.4%; in [2], 55.1%; in assay [3], 87.2%; in [4], 91.4%; in [5] it was 96.1%; in assay [6], 98.4%. Besides, the growth in [7] was 84.4%; in assay [8] it was -68.8% (active); in [9], 79.8%; in [10] it was 86.3%; in assay [11], 91.8%; in assay [12] it was 67.4%. Besides, the growth in [13] was 54.1%; in [14] it was 93.1%; in assay [15], -91.8% (active); in [16], 41.8%; in [18], -14.8% (active); in assay [19], 2.92% (active).
For `O=C(CCCCCCN1CC(=O)N2[C@@H](C3CC3)c3[nH]c4ccccc4c3C[C@H]2C1=O)NO`, the growth is 92.9% in assay [1]; 78.3% in assay [2]; 58.7% in assay [3]; 68.4% in assay [4]; 53.1% in assay [5]; 44.1% in [6]. In addition, the growth in assay [7] is 31.8%; in [9], 32.3%; in assay [10], 76.5%; in [11], 85.7%; in assay [12], 79%; in assay [13], 70.1%. Moreover, the growth in assay [15] was 67.6%; in assay [16], 69.3%; in assay [17], 98.8%; in assay [18] it was 19.9%; in assay [19], 16%.
